Compound activity (PubChem BioAssay)
HP1b chromo inh – HTS for Inhibitors of HP1-beta Chromodomain Interactions with Methylated Histone Tails | Chromobox protein homolog 1 (Homo sapiens), P83916 | AlphaScreen HP1-beta / biotin-H3K9me3 peptide binding | Potency, µM (doses to about 114 µM), actives largely listed as inhibitors | 390,000 tested, 0.56% active; note: nearly all actives have a fitted effect of over 70% in size
Target sequence (P83916 whole entry, looked up): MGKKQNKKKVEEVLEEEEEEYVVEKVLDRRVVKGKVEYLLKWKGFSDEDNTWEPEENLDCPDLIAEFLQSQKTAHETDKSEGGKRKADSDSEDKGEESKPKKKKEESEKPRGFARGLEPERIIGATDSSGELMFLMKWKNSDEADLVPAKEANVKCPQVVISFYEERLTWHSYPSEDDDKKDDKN
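Compound inhibition of the preformed complex between 50 nM HP1-beta and 50 nM biotinylated H3K9me3 peptide was read by AlphaScreen. Buffer was PBS pH 7.4 with 0.01% Tween-20. Incubations ran 30 min at room temperature, with 10 ug/mL donor/acceptor beads.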
BAZ2B block – qHTS Assay for Inhibitors of BAZ2B. Bromodomain adjacent to zinc finger domain protein 2B (Homo sapiens), Q9UIF8. AlphaScreen BAZ2B-H3K14Ac peptide displacement. Potency, µM (doses to about 114 µM), most hits filed as inhibitors. 360,000 tested, 4.4% active. AID 504333, 2011; note: nearly all actives have a fitted effect of over 60% in size
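BAZ2B (50 nM) with biotin-H3(5-23)K14Ac peptide (50 nM) in PBS pH 7.4, 0.01% Tween-20, preformed 30 min, then compound 30 min at room temperature; top concentration 110uM. AlphaScreen streptavidin donor/nickel chelate acceptor beads (10 ug/mL final), 20 min dark, signal read.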
JMJD2A Tudor inh – qHTS Assay for Inhibitors of JMJD2A-Tudor Domain; Lysine-specific demethylase 4A (Homo sapiens), O75164; Potency, µM (doses to about 114 µM), usual class: inhibitors; AlphaScreen JMJD2A-Tudor / H3K4me3 peptide binding; AID 504339, 2011; 390,000 tested, 4.4% active; note: nearly all actives have a fitted effect of over 50% in size
G9a inh – qHTS Assay for Inhibitors of Histone Lysine Methyltransferase G9a | G9a H3K9 monomethylation, AlphaScreen, 2 h | 350,000 tested, 8.8% active | Potency, µM (titrated, usually from 102 µM), actives largely listed as inhibitors; note: nearly all actives have a fitted effect of over 75% in size
Target sequence (Q96KQ7 913-1193 limits assumed): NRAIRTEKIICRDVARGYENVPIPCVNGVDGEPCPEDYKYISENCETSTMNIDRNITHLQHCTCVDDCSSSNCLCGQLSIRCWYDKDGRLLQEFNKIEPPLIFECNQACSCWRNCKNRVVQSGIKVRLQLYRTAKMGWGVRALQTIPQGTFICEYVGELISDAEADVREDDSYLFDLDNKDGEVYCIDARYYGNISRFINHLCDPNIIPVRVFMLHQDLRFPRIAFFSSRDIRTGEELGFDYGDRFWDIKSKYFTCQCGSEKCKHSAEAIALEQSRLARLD
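Chemiluminescent proximity detection of H3K9 monomethylation, read after 10 min bead incubation in the dark. Reaction: 20 nM G9a, 500 nM biotin-H3K9 peptide, 20 uM SAM cofactor, 2 h, room temperature, following 15 min enzyme-compound preincubation.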
ALOX12 inh – Primary qHTS assay for inhibitors of human arachidonate 12S-lipoxygenase (ALOX12): Round 2; 580,000 tested, 1.1% active; Potency, µM (series often up to 108 µM), usual class: inhibitors; purified 12hLO, xylenol orange hydroperoxide absorbance; Polyunsaturated fatty acid lipoxygenase ALOX12 (Homo sapiens), P18054
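Purified human 12hLO (150 nM final) in 25 mM Hepes, 0.01% Triton X-100, pH 7.0 was preincubated 15 min at room temperature with compound. Then 40 uM arachidonic acid was added, 30 min. Hydroperoxide was read by Fe-XO absorbance ratio 573/405 nm.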
PLK1 PBD block – qHTS for Inhibitors of PLK1-PDB (polo-like kinase 1 - polo-box domain): Primary Screen; Serine/threonine-protein kinase PLK1 (Homo sapiens), P53350; Plk1 PBD binding of FITC phosphopeptide, fluorescence polarization; Potency, µM, most hits filed as inhibitors; 360,000 tested, 2.8% active; note: series mostly up to about 57 µM; nearly all actives have a fitted effect of over 65% in size
A number is an active result; . = inactive; ? = inconclusive; / = no result shown; [ ] = another dose, or the depositor's remark. A selection: hits, their analogues and other compounds. The true share with any hit is near 9%. Calls come from the whole dose curve; as a rule, active = well fitted curve in the direction sought with a large enough effect; inconclusive = small, poorly fitted or top-dose-only effect, or another doubt; inactive = no such curve, though single readings can be large; an effect the other way counts as inactive or inconclusive.

SMILES | HP1b chromo inh | BAZ2B block | JMJD2A Tudor inh | G9a inh | ALOX12 inh | PLK1 PBD block
CN1CCN(C2=Cc3ccccc3Sc3cc(F)c(F)cc32)CC1 | ? | 45µM | ? | ? | . | .
CCN(CC)CC#CCOC(=O)C(O)(c1ccccc1)C1CCCCC1 (stereo not drawn) | . | . | . | ? | ? | .
COc1cc(C(c2c(C)[nH][nH]c2=O)c2c(C)[nH][nH]c2=O)ccc1OCc1ccc([N+](=O)[O-])cc1 | . | . | ? | ? | ? | ?
Cc1cccc(N=C2N=C(N)c3ccccc32)c1 | . | . | . | .[0.501 µM] | . | .
Cc1ccc2[nH]c(=O)c(CN(Cc3ccco3)C(=O)N3CCOCC3)cc2c1 | . | . | . | . | . | .
O=C(NCc1cccs1)C(Cc1ccccc1)n1cccc1 (stereo not drawn) | . | . | . | 45µM | . | .
O=C1c2ccccc2-c2ccccc21 | / | / | / | / | . | /
NS(=O)(=O)c1ccc(N/N=C/c2cccc(/C=N/Nc3ccc(S(N)(=O)=O)cc3[N+](=O)[O-])c2)c([N+](=O)[O-])c1 | / | / | / | / | . | /
CC1CCCN(S(=O)(=O)c2ccc(C(=O)Nc3nnc(-c4ccccn4)o3)cc2)C1 (stereo not drawn) | . | ? | . | . | . | .
COc1cc2c(cc1OC)CN(C(=O)CCc1c[nH]c3ccccc13)[C@H](C(=O)O)C2 | . | . | . | 71µM | . | .
C/C(=C1/SC(=S)N(CCC(=O)O)C1=O)c1ccc(O)cc1 | . | ? | ? | .[12.7 µM] | 40µM | .
Cc1cc[n+](CC(=O)c2ccc(NC(=O)c3ccccc3)cc2)c2ccccc12 | . | ? | ? | 40µM | . | .
COCCNCCCOc1ccc(Br)cc1Cl | ? | ? | 3.2µM | 10µM | ? | .
NCCCC[C@@H]1NC(=O)c2cc([N+](=O)[O-])cc(I)c2SC[C@@H](C(=O)NCC(N)=O)NC(=O)CNC1=O | . | . | . | 32µM | / | .
CCN1CCN(CCC(=O)Nc2ccc(Br)cc2)CC1 | . | . | . | . | . | .
CCC(CC)COC(=O)C(C#N)c1nc2ccccc2nc1N1CCN(CC)CC1 (stereo not drawn) | . | 35µM | ? | 45µM | ? | .
CN(C(=O)CSc1nc2ccccc2n1CCc1ccccc1)C1CCS(=O)(=O)C1 (stereo not drawn) | . | ? | . | ? | . | .
CSc1ccccc1C(=O)Nc1ccc2ccccc2c1 | / | / | / | / | . | /
C=CCSc1nccc(=O)[nH]1 | . | . | 50µM | . | . | 13µM
COc1ccc(/C=C/C(=O)c2ccc([N+](=O)[O-])o2)cc1OC | . | . | . | .[12.7 µM] | . | ?
C/C(=N\N=C(N)N)c1ccc(Cl)c(Cl)c1 | . | . | . | 50µM | . | .
CS(=O)(=O)N(CC(=O)NC1CCCCC1)Cc1ccc(F)cc1 | . | . | .[11.4 µM] | . | . | .
COc1cc(CNCc2c[nH]c3ccccc23)cc(OC)c1 | ? | 56µM | 3.5µM | 14µM | ? | .
CCOC(=O)CNC(=O)c1sc2nc(C)cc(C)c2c1N | . | . | . | 50.1µM | . | .
CC(C(=O)Nc1ccc(F)cc1Cl)N(C)CCOc1ccccc1 (stereo not drawn) | . | . | . | . | . | .
SMILES | HP1b chromo inh | BAZ2B block | JMJD2A Tudor inh | G9a inh | ALOX12 inh | PLK1 PBD block
COc1ccc(NC2=C(NCCO)C(=O)c3ccccc3C2=O)cc1 | 15.8µM | 22.4µM | ? | 14.1µM | ? | .
CC(C)=CCc1c(O)cc2c(c1O)C(=O)CC(c1ccccc1)O2 (stereo not drawn) | . | / | . | / | . | .
CCOC(=O)c1c(C)n(C)c2ccc(OCC(O)CNC(CC)CO)cc12 (stereo not drawn) | . | . | . | ? | . | .
COc1ccc(C(=O)Nc2ccc(N3CCOCC3)cc2)cc1S(=O)(=O)N1CCOCC1 | . | . | . | 56µM | . | .
CC(C)c1ccc(NC(=O)[C@H](NC(=O)[C@@H]2Cc3ccccc3CN2)c2ccccc2)cc1 | . | . | . | 44.7µM | . | .
NC(=S)NN=Cc1nccc2ccccc12 | . | / | 18µM | / | ? | .
O=S(=O)(NCC(c1ccc2c(c1)OCO2)N1CCOCC1)c1ccc(Br)cc1 (stereo not drawn) | . | . | . | . | . | .
